Reference: PMC7819943, “Rice protein-binding microarrays: a tool to detect cis-acting elements near promoter regions in rice”
The full ranking holds about 68,000 sequences; the median of “fluorescence intensity (a.u.)” is about 9,100, and the highest 2% start at about 16,000. This excerpt belongs to a sample that is enriched for the highest values.

Each sequence was assayed against OsWRKY34 (Oryza sativa, UniProt Q0JBA9 1-250) (assay: protein-binding microarray (RPBM); PBS, 2% BSA, 51.3 ng/ul salmon testes DNA, 50 uM zinc acetate, 200 nM TF, 25 C, 1 h; high values mean tight binding). Details: protein: recombinant; tags: N-terminal polyhistidine and DsRed monomer fusion (pET32a); label: CyDye5-dUTP incorporated in the synthesized complementary strand; 3' TTTTT single-stranded linker to array surface; dsDNA, one strand shown.
Method in brief: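 The binding signal is fluorescence intensity per array feature (arbitrary units). Readings came from an Axon 4000B scanner after a washed, 2% BSA-blocked, double-stranded custom Agilent array had been incubated for 1 h at 25 °C with 200 nM protein and 50 µM zinc acetate. The protein was a Ni–NTA-purified transcription factor fused N-terminally to polyhistidine and DsRed, expressed in E. coli BL21-CodonPlus.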

Sequence of OsWRKY34 (Q0JBA9 entry or part of it): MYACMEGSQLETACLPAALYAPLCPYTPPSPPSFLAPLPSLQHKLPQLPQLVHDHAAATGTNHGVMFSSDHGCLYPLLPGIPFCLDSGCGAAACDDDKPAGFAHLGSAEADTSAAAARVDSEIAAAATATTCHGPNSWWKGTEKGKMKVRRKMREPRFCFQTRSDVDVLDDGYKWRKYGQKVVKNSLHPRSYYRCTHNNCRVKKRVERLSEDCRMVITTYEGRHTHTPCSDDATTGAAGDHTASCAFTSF

Row | Sequence | binding signal
1 | CCTTGTTTGCTCGGTTTTTGTAAGTTGAGGGACGGGTCATCGGAGTCACCTAGTGCAG | 18700 fluorescence intensity (a.u.)
2 | GTAATTTAATGTTCATTATGGTGTTTCTTAATTGTTTTTTCGGAGTCACCTAGTGCAG | 9320 fluorescence intensity (a.u.)
3 | CATGCCAGGTGTTGGGCCTCATCGTCGGCCGCTTAGTATCCGGAGTCACCTAGTGCAG | 8380 fluorescence intensity (a.u.)
4 | TTGTTCTTTTTGGTCTGGTTTTTTTGTGGTTTCTTGATTGCGGAGTCACCTAGTGCAG | 9010 fluorescence intensity (a.u.)
5 | AACATATAAACTCAAATCTCCAATTGTTTCCGCTACAAATCGGAGTCACCTAGTGCAG | 8100 fluorescence intensity (a.u.)
6 | CTCTTGCTCTGCTCTGTTTTTGGCCCATCCTCACCCACAACGGAGTCACCTAGTGCAG | 10600 fluorescence intensity (a.u.)
7 | ATGTAGGGGTTCCTGCTGCTGCTGTTCTGCCCATTCAACACGGAGTCACCTAGTGCAG | 8880 fluorescence intensity (a.u.)
8 | TATAGATAGATACTACCAGGGTTTCCAAACTGTTTTTTTGCGGAGTCACCTAGTGCAG | 23300 fluorescence intensity (a.u.)
9 | GGCGTGTTGTGTTCGGGTGGGTGCTGCGCAGGCTGCTGTACGGAGTCACCTAGTGCAG | 17300 fluorescence intensity (a.u.)
10 | AATTCTTTTGTCGTATTATCCTATCTACTTCCACTTATAACGGAGTCACCTAGTGCAG | 8560 fluorescence intensity (a.u.)
11 | AGTAGGAGGGTGGGTATTTGCAACAAAATGACTTATGAGGCGGAGTCACCTAGTGCAG | 12800 fluorescence intensity (a.u.)
12 | TTTGTGGGTGGTTTTGGGCTAAAGATTCCGTTTCTTTCGACGGAGTCACCTAGTGCAG | 9250 fluorescence intensity (a.u.)
13 | TAGATTCTCTTTCTATTTTCTTTCCACTTAGCTTAGATATCGGAGTCACCTAGTGCAG | 9100 fluorescence intensity (a.u.)
14 | TAATACTCCCTCCGTATTTTAATGTATGATGCCGTTGACTCGGAGTCACCTAGTGCAG | 10600 fluorescence intensity (a.u.)
15 | CTTCTTCGGATCACTCGGTTGGTTTCTTGGTTTCTTGGTTCGGAGTCACCTAGTGCAG | 13000 fluorescence intensity (a.u.)
16 | GTATCAGTGTATAAGTTTGAGCACCATTTTTCCATGATCTCGGAGTCACCTAGTGCAG | 9200 fluorescence intensity (a.u.)
17 | CCTCCTTTCCTAAATATTTGACGCCGTTGACTTTTTTAAACGGAGTCACCTAGTGCAG | 13500 fluorescence intensity (a.u.)
18 | CACTCGCCACCGCCGCCCACCCGCAACTGCCGCCGACTCCCGGAGTCACCTAGTGCAG | 10800 fluorescence intensity (a.u.)
19 | GGGGATTGGTTTGGTGTGGGTGTTTTGTGTGGGGATTGATCGGAGTCACCTAGTGCAG | 28100 fluorescence intensity (a.u.)
20 | CCCCTATTTTGTTACCTCATTATTCTCGTATTCCCCTTTTCGGAGTCACCTAGTGCAG | 9810 fluorescence intensity (a.u.)
21 | TTAAACGGTCATTCTTGTGTTTTTCCTGTATTTTCTAATCCGGAGTCACCTAGTGCAG | 9220 fluorescence intensity (a.u.)

Row | Sequence | binding signal
22 | GCCTCTGCCAGCCGACGGCCGTTCGGCCCTCCGCGCACGCCGGAGTCACCTAGTGCAG | 8320 fluorescence intensity (a.u.)
23 | AGGCAGGGTGGGTGGGTGGTGGGCTTGCTCGCTCCGCGTCCGGAGTCACCTAGTGCAG | 19700 fluorescence intensity (a.u.)
24 | CTCTCTTCTTCTTCCTCGCTTTGCTTGGGTTGGGTTGGAGCGGAGTCACCTAGTGCAG | 14800 fluorescence intensity (a.u.)
25 | ACGCCGTTGGCTTTTTAGCATATATTTGACCATTCATCTTCGGAGTCACCTAGTGCAG | 8190 fluorescence intensity (a.u.)
26 | GCATATGGGGATTCTGGGATTTTGGTTTACAGTCTACATTCGGAGTCACCTAGTGCAG | 8100 fluorescence intensity (a.u.)
27 | TCCTATCCCTACGAGCACTTCCGAAATATTGGACTGACATCGGAGTCACCTAGTGCAG | 8370 fluorescence intensity (a.u.)
28 | GGTTTTTCCTAGTTTTGAGATTTACGTGCTATTTTGTGAACGGAGTCACCTAGTGCAG | 8950 fluorescence intensity (a.u.)
29 | TTTATTTTTTTTGTTACTTTTGGGATAAATTTACAATTACCGGAGTCACCTAGTGCAG | 9060 fluorescence intensity (a.u.)
30 | GTGGTGGTGGTGGTGGTGGTGGTGGTGGTGCACGGCCATGCGGAGTCACCTAGTGCAG | 16400 fluorescence intensity (a.u.)
31 | GATTATTTGCTTTACGGTTTTTTAAAAAAATTTCTTCATACGGAGTCACCTAGTGCAG | 9590 fluorescence intensity (a.u.)
32 | CATGTGTGGTGAGCATATTTGTTTGTACTGTTGTATTTTACGGAGTCACCTAGTGCAG | 9560 fluorescence intensity (a.u.)
33 | GTAGCATGCTTCTATCCTGTCCCGGTGTTTGTCGTACATTCGGAGTCACCTAGTGCAG | 10200 fluorescence intensity (a.u.)
34 | CTCCGTCACTCAGATTTAATACATGACTCTCTATTATTCCCGGAGTCACCTAGTGCAG | 9060 fluorescence intensity (a.u.)
35 | TCCCATCACACACACCACCGCTCCGCTCCATGTCGCACCACGGAGTCACCTAGTGCAG | 8350 fluorescence intensity (a.u.)
36 | ATTGTATTTCTATATGGACTCTGCTTTTTATTTTTCTCCGCGGAGTCACCTAGTGCAG | 8930 fluorescence intensity (a.u.)
37 | GTGGGTGGGTTTGGAGTTTGGACTGTTTAGGGCCTTTTGACGGAGTCACCTAGTGCAG | 23300 fluorescence intensity (a.u.)
38 | CACTAAACGGCCAAAATCTTCCATCGTATAGTTACGTCACCGGAGTCACCTAGTGCAG | 8410 fluorescence intensity (a.u.)
39 | GCACAGTGGGAGGCCCGCGTTCTTTTTTTTTCGCCGGTTTCGGAGTCACCTAGTGCAG | 10000 fluorescence intensity (a.u.)
40 | GGTTGGCAGCGGCGGCGGAGGTGGGGAGAGGCGGGTGGTTCGGAGTCACCTAGTGCAG | 13600 fluorescence intensity (a.u.)
41 | ATGTTTTAATTTTGGGCTTCTTTTTGTTTTGGGCTTTTATCGGAGTCACCTAGTGCAG | 24300 fluorescence intensity (a.u.)
42 | GGGATTGGATTGGGTTGGGTTGGATTGGAGAGAGAGAATGCGGAGTCACCTAGTGCAG | 31400 fluorescence intensity (a.u.)
